From PubChem BioAssay
Where “and” joins values, the source holds several entries; their conditions need not be identical. Equal entries are not always repeated. A structure can be active in one record and inactive in another. Calls of active or inactive are those of the source.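 How the source made its calls, unless noted: active means compounds whose cell count with miR-34 switched on is under 0.7 times the count with it off; inactive means the rest.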

What was measured:
[1] = sensitizers of A549 cells to miR-34 induction, primary screen, imaging, A549 dox-inducible miR-34, nuclei and caspase counts (AID 1347080); settings: A549 miR-34 inducible, Hoechst nuclei count, 48 h
[2] = phospholipid biosynthesis inhibitors in animal cells, primary screen, cell-based, LOPAC library, screen 4 (AID 1347384; call rule not given here); settings: phospholipid biosynthesis inhibition screen, at 10 µM
[3] = survival rescue of mitochondrial mutant cells in low glucose, primary screen, MELAS cybrids, Rieske KO mouse fibroblasts, CellTiter-Glo (AID 1508586;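 active means mean z-score across replicates of 1.96 or higher in either the MELAS or the Rieske mutant cell line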;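 further: z relative to plate mean and SD of compound and empty wells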)
[4] = viability rescue of complex I mutant cybrids, primary screen, cell-based, galactose medium, ATP luminescence (AID 1645843;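 active means z-score of at least 1.8 in each of two replicates, scored against plate mean and spread of sample wells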;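 further: positive z means more ATP and so rescue of galactose-driven cybrid death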); settings: complex I mutant cybrid cells, 72 h, stronger effect = higher value
[5] = biological target: Mitogen-activated protein kinase 7 (Homo sapiens) (UniProt Q13164); experiment: ERK5 transactivation activators in reporter cells, primary screen, cell-based, HTS (AID 1508626;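 active means luciferase signal above three times the same-plate solvent-only control wells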;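 further: luciferase driven by Gal4-ERK5 fusion binding five Gal4 sites before minimal TATA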); settings: HeLa Gal4-ERK5 transactivation, 18 h, at 5 µM, stronger effect = higher value
[6] = biological target: NAD(+) hydrolase SARM1 (Homo sapiens) (UniProt Q6SZW1); experiment: SARM1 TIR NADase inhibitors, cell lysate, NAD-Glo luminescence (AID 1508614;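 active means compound whose remaining NAD level is above about 45 nM, limit read from the data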); settings: SAM-TIR HEK293T lysate NADase, at 1 µM, stronger effect = higher value
[7] = LFS_MB_P medulloblastoma growth inhibition, cell-based, chromothripsis tumors, cisplatin or BGB combos (AID 1671449; in the data active means inhibition above about 80%;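 further: cells exposed for 96 hours; 0% = vehicle DMSO and 100% = killing by high DMSO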); settings: LFS_MB_P medulloblastoma cells
[8] = HDN33 neuroblastoma growth inhibition, cell-based, chromothripsis tumors, cisplatin or BGB combos (AID 1671450; in the data active means inhibition above about 80%;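 further: cells exposed to compound for four days; 0% = vehicle DMSO and 100% = cell killing by high DMSO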); settings: HDN33 neuroblastoma cells, stronger effect = higher value
[9] = ICB984 medulloblastoma cell growth inhibition, synergistic combos for chromothripsis tumors, cisplatin or BGB combos (AID 1671451; call rule not given here;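 further: cells exposed for 96 hours before readout; 0% = vehicle DMSO and 100% = killing by high DMSO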); settings: ICB984 medulloblastoma cells, drug combinations, stronger effect = higher value
[10] = LFS_MB_1R medulloblastoma cell growth inhibition, synergistic combos for chromothripsis tumors, cisplatin or BGB combos (AID 1671452; in the data active means inhibition above about 80%;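 further: cells exposed for 96 hours before readout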); settings: LFS_MB_1R medulloblastoma cells, stronger effect = higher value
[11] = HTB85 osteosarcoma cell growth inhibition, synergistic combos for chromothripsis tumors, BGB or cisplatin IC20 combos (AID 1671453; in the data active means inhibition above about 80%;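 further: cells exposed for 96 hours before readout; 0% = vehicle DMSO and 100% = high DMSO killing control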); settings: HTB85 osteosarcoma cells, drug combinations, stronger effect = higher value
[12] = CRL2098 osteosarcoma cell growth inhibition, synergistic combos for chromothripsis tumors, BGB or cisplatin IC20 combos (AID 1671454; in the data active means inhibition above about 80%;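 further: cells exposed for 96 h before readout; 0% = vehicle DMSO and 100% = killing by high DMSO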); settings: CRL2098 osteosarcoma cells, drug combinations, stronger effect = higher value
[13] = HD-MB03 medulloblastoma cell growth inhibition, synergistic combos for chromothripsis tumors, BGB or cisplatin IC20 combos (AID 1671455; in the data active means inhibition above about 83%;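 further: 0% = vehicle DMSO and 100% = high DMSO as cytotoxic control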); settings: HD-MB03 medulloblastoma cells, stronger effect = higher value
[14] = stronger effect = lower value, cell number ratio, induced over uninduced
[15] = measured here: relative caspase fold change +Dox/-Dox
[16] = measured here: total cells with miR-34 induction, stronger effect = lower value
[17] = measured here: total cells without miR-34 induction
[18] = MELAS cybrid survival, CellTiter-Glo 48 h, stronger effect = higher value
[19] = Rieske KO mouse fibroblast survival, CellTiter-Glo 72 h
[20] = measured here: combination with BGB IC40, at 0.05 µM

Sequence of NAD(+) hydrolase SARM1 (Homo sapiens) (Q6SZW1 whole entry, looked up): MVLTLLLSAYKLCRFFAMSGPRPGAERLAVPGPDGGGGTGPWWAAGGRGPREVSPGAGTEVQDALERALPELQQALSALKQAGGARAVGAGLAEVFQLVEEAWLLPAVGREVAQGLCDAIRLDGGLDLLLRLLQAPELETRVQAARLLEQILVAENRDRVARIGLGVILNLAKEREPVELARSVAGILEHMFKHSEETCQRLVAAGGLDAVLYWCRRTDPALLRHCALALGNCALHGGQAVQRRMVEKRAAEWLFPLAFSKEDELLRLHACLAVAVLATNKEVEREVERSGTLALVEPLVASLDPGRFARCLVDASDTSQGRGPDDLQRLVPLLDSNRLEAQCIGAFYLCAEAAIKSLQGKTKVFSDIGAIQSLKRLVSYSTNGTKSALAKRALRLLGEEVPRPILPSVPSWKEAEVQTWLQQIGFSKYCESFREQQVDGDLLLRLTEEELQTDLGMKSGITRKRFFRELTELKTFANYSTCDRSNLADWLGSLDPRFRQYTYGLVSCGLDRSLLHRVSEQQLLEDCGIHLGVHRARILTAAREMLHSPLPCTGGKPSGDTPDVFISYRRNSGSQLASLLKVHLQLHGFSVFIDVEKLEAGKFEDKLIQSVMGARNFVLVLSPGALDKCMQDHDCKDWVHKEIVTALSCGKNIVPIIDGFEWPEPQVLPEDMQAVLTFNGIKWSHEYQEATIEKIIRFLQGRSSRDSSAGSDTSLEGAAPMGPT
Sequence of Mitogen-activated protein kinase 7 (Homo sapiens) (Q13164 whole entry, looked up, the tested form may be a part): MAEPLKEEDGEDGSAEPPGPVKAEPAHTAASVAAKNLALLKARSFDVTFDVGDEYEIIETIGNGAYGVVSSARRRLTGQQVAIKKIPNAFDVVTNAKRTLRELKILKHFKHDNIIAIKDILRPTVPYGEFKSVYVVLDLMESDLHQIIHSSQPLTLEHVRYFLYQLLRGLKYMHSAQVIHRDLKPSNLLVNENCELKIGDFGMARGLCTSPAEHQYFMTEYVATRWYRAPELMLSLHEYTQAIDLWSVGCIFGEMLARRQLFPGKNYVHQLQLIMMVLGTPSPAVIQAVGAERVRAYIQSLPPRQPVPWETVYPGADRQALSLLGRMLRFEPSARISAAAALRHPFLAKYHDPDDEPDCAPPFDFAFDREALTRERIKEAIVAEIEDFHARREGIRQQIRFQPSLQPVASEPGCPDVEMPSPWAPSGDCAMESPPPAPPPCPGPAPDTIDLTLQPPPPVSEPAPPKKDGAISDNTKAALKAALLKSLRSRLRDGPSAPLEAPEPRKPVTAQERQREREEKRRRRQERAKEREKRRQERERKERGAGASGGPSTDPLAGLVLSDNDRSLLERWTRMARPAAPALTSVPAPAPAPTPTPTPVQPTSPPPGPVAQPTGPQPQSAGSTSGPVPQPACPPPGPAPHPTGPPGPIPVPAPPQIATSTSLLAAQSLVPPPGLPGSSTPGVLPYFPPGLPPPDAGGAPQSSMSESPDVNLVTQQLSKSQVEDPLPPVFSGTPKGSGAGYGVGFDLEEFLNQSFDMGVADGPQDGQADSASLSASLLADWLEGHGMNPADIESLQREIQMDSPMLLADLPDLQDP

With Cc1cccc(C)c1NC(=O)C(C)N (stereo not drawn) the fold change [1, 14] was 0.975 (inactive) and 0.939 (inactive) and 0.865 (inactive), the fold change [1, 15] was 0.988 and 0.663 and 1.75 and the cell count [1, 16] was 10300 and 9450 and 9090. The cell count [1, 17] was 10600 and 10100 and 10500, the outcome [2] was “inactive” and the z-score [3, 18] was 0.748 (inactive). For the same molecule, the z-score [3, 19] was 0.421 and the z-score [4] was 0.04 (inactive) and 0.79 (inactive).
With CCN1CCC[C@H]1CNC(=O)c1cc(S(N)(=O)=O)ccc1OC the fold change [1, 14] was 1.01 (inactive) and 0.997 (inactive) and 0.936 (inactive), the fold change [1, 15] was 1.51 and 0.827 and 1.56 and the cell count [1, 16] was 10700 and 9240 and 9830. For the same molecule, the cell count [1, 17] was 10600 and 9270 and 10500, the outcome [2] was “inactive” and the z-score [3, 18] was 0.469 (inactive). For the same molecule, the z-score [3, 19] was 0.62 and the z-score [4] was 0.65 (inactive) and 0.075 (inactive) and 0.505 (inactive).
In the case of NC/C=C/C(=O)O, the fold change [1, 14] is reported as 1.01 (inactive), the fold change [1, 15] is reported as 1.35 and the cell count [1, 16] is reported as 10300. The cell count [1, 17] was 10200, the outcome [2] was “inactive” and the luciferase signal [5] was 96 AU (inactive). The z-score [4] was 0.575 (inactive).
In the case of CCCCC(CC)CN1CN(CC(CC)CCCC)CC(C)(N)C1 (stereo not drawn), the fold change [1, 14] is reported as 0.838 (inactive), the fold change [1, 15] is reported as 1.46 and the cell count [1, 16] is reported as 8130. For the same molecule, the cell count [1, 17] was 9710, the z-score [3, 18] was -1.45 (inactive) and the z-score [3, 19] was -0.231. The remaining NAD [6] was 10 nM (inactive) and the luciferase signal [5] was 88 AU (inactive).
For C[C@H](NC(CCc1ccccc1)C(=O)O)C(=O)N1CCC[C@H]1C(=O)O (stereo partly drawn), the fold change [1, 14] was 0.987 (inactive) and 0.909 (inactive), the fold change [1, 15] was 0.994 and 1.8 and the cell count [1, 16] was 9660 and 10200. For the same molecule, the cell count [1, 17] was 9790 and 11200, the outcome [2] was “inactive” and the z-score [3, 18] was -0.542 (inactive). The z-score [3, 19] was -1.35, the remaining NAD [6] was 10 nM (inactive) and the z-score [4] was 0.7 (inactive) and 0.605 (inactive).
In the case of CN(C)CC[C@@H](c1ccc(Br)cc1)c1ccccn1, the fold change [1, 14] is reported as 0.946 (inactive), the fold change [1, 15] is reported as 1.72 and the cell count [1, 16] is reported as 9070. The cell count [1, 17] was 9580, the outcome [2] was “inactive” and the z-score [4] was -0.265 (inactive).
For CC(C(=O)O)c1ccc(CC2CCCC2=O)cc1 (stereo not drawn), the fold change [1, 14] was 1.07 (inactive) and 1 (inactive), the fold change [1, 15] was 0.862 and 2.11 and the cell count [1, 16] was 11000 and 10200. The cell count [1, 17] was 10200, the outcome [2] was “inactive” and the remaining NAD [6] was 10 nM (inactive). The z-score [4] was 0.695 (inactive) and 0.805 (inactive).
In the case of CCCCCN(CCCCC)C(=O)C(CCC(=O)O)NC(=O)c1ccc(Cl)c(Cl)c1 (stereo not drawn), the fold change [1, 14] is reported as 1 (inactive) and 0.871 (inactive) and 0.904 (inactive), the fold change [1, 15] is reported as 0.913 and 1.58 and 1.45 and the cell count [1, 16] is reported as 9880 and 9710 and 9580. The cell count [1, 17] was 9840 and 11100 and 10600, the outcome [2] was “inactive” and the z-score [3, 18] was 0.699 (inactive) and -0.377 (inactive). The z-score [3, 19] was -0.146 and -1.36, the remaining NAD [6] was 10 nM (inactive) and the z-score [4] was 2.69 (active) and 0.255 (inactive).
In the case of Cc1cc(N)c2ccccc2[n+]1CCCCCCCCCC[n+]1c(C)cc(N)c2ccccc21, the fold change [1, 14] is reported as 1.04 (inactive) and 0.959 (inactive), the fold change [1, 15] is reported as 1.28 and 1.58 and the cell count [1, 16] is reported as 1900 and 2180. For the same molecule, the cell count [1, 17] was 1830 and 2270, the outcome [2] was “inactive” and the z-score [3, 18] was -3.39 (inactive). For the same molecule, the z-score [3, 19] was -2.46, the remaining NAD [6] was 10 nM (inactive) and the z-score [4] was -1.04 (inactive).
In the case of N=C(N)N, the fold change [1, 14] is reported as 0.954 (inactive) and 0.99 (inactive), the fold change [1, 15] is reported as 0.786 and 0.574 and the cell count [1, 16] is reported as 8580 and 8630. For the same molecule, the cell count [1, 17] was 9000 and 8720, the z-score [3, 18] was -0.279 (inactive) and the z-score [3, 19] was -0.172. For the same molecule, the remaining NAD [6] was 10 nM (inactive) and the luciferase signal [5] was 44 AU (inactive).
In the case of CCN1CCC[C@H]1CNC(=O)c1c(O)c(Cl)cc(Cl)c1OC, the fold change [1, 14] is reported as 1 (inactive) and 0.9 (inactive) and 0.875 (inactive), the fold change [1, 15] is reported as 1.23 and 0.728 and 0.77 and the cell count [1, 16] is reported as 9930 and 9080 and 9820. For the same molecule, the cell count [1, 17] was 9900 and 10100 and 11200, the outcome [2] was “inactive” and the z-score [3, 18] was -0.782 (inactive) and -0.532 (inactive). The z-score [3, 19] was -0.0598 and -0.803 and the z-score [4] was 0.525 (inactive) and -0.165 (inactive) and 0.41 (inactive).
With CCn1cc(C(=O)O)c(=O)c2cc3c(cc21)OCO3 the fold change [1, 14] was 1.06 (inactive) and 0.943 (inactive) and 0.852 (inactive), the fold change [1, 15] was 0.823 and 1.43 and 2.84 and the cell count [1, 16] was 10300 and 9150 and 11200. For the same molecule, the cell count [1, 17] was 9710 and 9700 and 13200, the outcome [2] was “inactive” and the z-score [3, 18] was 0.663 (inactive). The z-score [3, 19] was 0.252, the remaining NAD [6] was 10 nM (inactive) and the luciferase signal [5] was 88 AU (inactive). For the same molecule, the z-score [4] was 0.245 (inactive), the inhibition ([7]; at 0.5 µM, stronger effect = higher value) was -36.8% (inactive) and the inhibition ([7]; measured here: combination with BGB IC20, at 0.005 µM) was -15.7%. The inhibition ([7]; measured here: combination with BGB IC40, at 0.005 µM) was -20.3%, the inhibition [7, 20] was -2.68% and the inhibition ([7]; measured here: combination with cisplatin, at 0.5 µM, stronger effect = higher value) was -50%. For the same molecule, the inhibition ([7]; measured here: combination with cisplatin, at 5 µM, stronger effect = higher value) was -47.2%, the inhibition ([8]; BGB combo, at 5 µM) was -6.85% and the inhibition ([8]; at 0.5 µM) was 11.7% (inactive). The inhibition ([8]; cisplatin combo, at 5 µM) was -11.4%, the inhibition ([8]; measured here: with BGB IC20 combination, at 0.5 µM) was 31.7% and the inhibition ([8]; measured here: with cisplatin IC20 combination, at 0.5 µM) was -3.7%. The inhibition ([8]; single agent, at 5 µM) was 13.3%, the inhibition ([9]; BGB IC20 combo, at 0.005 µM) was -17.2% and the inhibition ([9]; BGB IC40 combo, at 0.005 µM) was 7.28%. The inhibition ([9]; BGB IC40 combo, at 0.05 µM) was 6.59%, the inhibition ([9]; at 0.5 µM) was -11.6% (inactive) and the inhibition ([9]; cisplatin combo, at 0.05 µM) was 6.59%. The inhibition ([9]; cisplatin combo, at 0.5 µM) was -23.1%, the inhibition ([9]; cisplatin combo, at 5 µM) was 6.27% and the inhibition ([9]; measured here: 5 uM single agent, at 5 µM) was -34.2%. The inhibition ([10]; at 0.5 µM) was 0.84% (inactive), the inhibition [10, 20] was -15.9% and the inhibition ([10]; measured here: combination with cisplatin, at 0.5 µM) was -7.75%. The inhibition ([10]; measured here: combination with cisplatin, at 5 µM) was -5.64%, the inhibition ([11]; at 0.5 µM) was -2.07% (inactive) and the inhibition ([11]; measured here: with BGB IC20, at 0.5 µM) was -19.1%. For the same molecule, the inhibition ([11]; measured here: with BGB IC20, at 5 µM) was -10.5%, the inhibition ([11]; measured here: with cisplatin IC20, at 0.5 µM) was 12% and the inhibition ([11]; measured here: with cisplatin IC20, at 5 µM) was 2.66%. For the same molecule, the inhibition ([11]; single agent, at 5 µM) was -16.7%, the inhibition ([12]; at 0.5 µM) was -34.7% (inactive) and the inhibition ([12]; measured here: combination with BGB at IC20, at 0.5 µM) was -42.4%. For the same molecule, the inhibition ([12]; measured here: combination with cisplatin at IC20, at 0.5 µM) was -29.3%, the inhibition ([13]; at 0.5 µM) was 1.11% (inactive) and the inhibition ([13]; measured here: combo with BGB at IC20, at 0.5 µM) was -0.045%. For the same molecule, the inhibition ([13]; measured here: combo with cisplatin at IC20, at 0.5 µM) was -3.84%.
For O=C(O)c1ccccc1C(=O)Nc1ccc(S(=O)(=O)Nc2nccs2)cc1, the fold change [1, 14] was 0.914 (inactive) and 0.897 (inactive), the fold change [1, 15] was 1.08 and 2.76 and the cell count [1, 16] was 8730 and 11300. For the same molecule, the cell count [1, 17] was 9550 and 12600, the z-score [3, 18] was 0.52 (inactive) and the z-score [3, 19] was 0.0843. For the same molecule, the remaining NAD [6] was 10 nM (inactive) and the luciferase signal [5] was 92 AU (inactive).
For CCOC(=O)n1ccn(C)c1=S, the fold change [1, 14] was 0.866 (inactive) and 0.865 (inactive), the fold change [1, 15] was 1.28 and 0.473 and the cell count [1, 16] was 8700 and 8400. The cell count [1, 17] was 10100 and 9710, the z-score [3, 18] was -0.0629 (inactive) and 0.57 (inactive) and the z-score [3, 19] was -0.122 and 0.0161. The remaining NAD [6] was 10 nM (inactive).
